From PubChem BioAssay AID1626 (SRMLSC, 2009)
Hit rate of the full screen: of about 220,000 compounds, about 2,000 (0.91%) were called active. Inconclusive results (about 2%) are left out. Not all results are given here. Results with a measured potency or affinity are listed apart. Unmarked numbers belong to inactive results. Cut-off read from the data, not from the text of the source: inconclusive = inhibition above about 80% without an active follow-up result; inactive = below that; test concentration not stated here.

Assay: M. tuberculosis H37Rv growth inhibitors, H37Rv strain (AID 1626);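 note: bacteria incubated seven days before Alamar blue readout; 0% = bacteria only wells and 100% = bacteria with antibiotic wells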
Conditions: stronger effect = higher value, concentration not given here

Q: With `Cc1cccc(NC(=O)CSc2nnc(-c3ccncc3)n2C)c1` as the compound, how does the inhibition read?
A: The inhibition was -2.48%.

Q: Which inhibition does the source give for `COC(=O)c1ccc(N)c(N=CC2=C(O)CC(C)(C)CC2=O)c1` here?
A: Its inhibition is 99.2%.

Q: Which inhibition does the source give for `CCOCCSC1=C(C#N)C(c2cccs2)C(C(C)=O)=C(C)N1` (stereo not drawn) here?
A: Its inhibition is -2.87%.

Q: With `CCSC1=C(C#N)C(c2cccs2)C(C(=O)OC)=C(C)N1` (stereo not drawn) as the compound, how does the inhibition read?
A: The inhibition was -5.12%.

Q: Which inhibition does the source give for `Cc1nc2cc(NC(=O)CCS(=O)(=O)c3ccccc3)ccc2s1` here?
A: The inhibition was -0.27%.

Q: For `Nc1ncnc(Oc2ccccc2F)c1[N+](=O)[O-]`, which inhibition is on record?
A: Its inhibition is 7.09%.

Q: With `Cc1ccccc1Oc1ncnc(N)c1[N+](=O)[O-]` as the compound, how does the inhibition read?
A: Its inhibition is -1.2%.

Q: With `COc1ccc(NC(=O)C(=O)NCCN2CCN(C(=O)c3ccco3)CC2)cc1` as the compound, how does the inhibition read?
A: The inhibition was 4.1%.

Q: For `O=C(Cc1cccs1)Nc1ccc(-c2nc3ccccc3[nH]2)cc1`, which inhibition is on record?
A: Its inhibition is 1.13%.

Q: With `O=C(COc1ccccc1)Nc1cccc(-c2nc3cc4ccccc4cc3[nH]2)c1` as the compound, how does the inhibition read?
A: Its inhibition is 55.3%.

Q: Which inhibition does the source give for `O=C(Nc1cccc([N+](=O)[O-])c1)N1CCN(c2ccccc2)CC1` here?
A: Its inhibition is -7.11%.

Q: For `CC(=O)c1ccc(NC(=O)N2CCN(c3ccc(C)cc3)C(C)C2)cc1` (stereo not drawn), which inhibition is on record?
A: The inhibition was 0.07%.

Q: Which inhibition does the source give for `Cc1ccc(NC(=S)NCc2ccccc2)cc1S(=O)(=O)N1CCCCC1` here?
A: Its inhibition is -3.09%.

Q: For `Cc1cc2c(ncn2Cc2ccccc2)c(N)c1C`, which inhibition is on record?
A: The inhibition was 1.64%.

Q: For `CCCn1cnc2c(N)c(C)c(C)cc21`, which inhibition is on record?
A: The inhibition was -8.86%.

Q: With `N#C/C(=N\Nc1c(Cl)cccc1Cl)C(=O)NN` as the compound, how does the inhibition read?
A: The inhibition was 0.65%.

Q: With `O=[N+]([O-])c1cc(/C=N\Nc2nc(-c3ccccc3)cs2)ccc1O` as the compound, how does the inhibition read?
A: The inhibition was -2.52%.

Q: For `O=C(Nc1ccccc1Cl)Oc1ccc(Cl)cc1Cl`, which inhibition is on record?
A: The inhibition was -3.15%.

Q: Which inhibition does the source give for `O=C(Nc1ccccc1Cl)Nc1ccccc1Cl` here?
A: Its inhibition is -9.3%.

Q: For `Cn1c(NC(=O)C2CC2)cc(=O)n(C)c1=O`, which inhibition is on record?
A: Its inhibition is 5.07%.

Q: For `O=c1oc(/C=C/c2ccccc2)nc2sc3c(c12)CCC3`, which inhibition is on record?
A: The inhibition was -3.48%.

Q: Which inhibition does the source give for `CCn1c(/C=C/c2ccccc2)nc2ccccc2c1=O` here?
A: Its inhibition is 0.15%.

Q: With `COC(=O)c1cc(OC)c(OC)cc1NC(=O)c1cccnc1` as the compound, how does the inhibition read?
A: Its inhibition is 4.7%.

Q: For `CCCOc1c(Cl)cc(C(=O)NC)cc1OC`, which inhibition is on record?
A: Its inhibition is 12%.

Q: Which inhibition does the source give for `COC(=O)CC1C(=O)NCCN1C(=O)c1sc2ccccc2c1Cl` (stereo not drawn) here?
A: Its inhibition is -9.23%.

Q: With `O=C(COC(=O)Cc1ccccc1F)Nc1ccc(Cl)cn1` as the compound, how does the inhibition read?
A: The inhibition was -6.09%.

Q: For `CCOc1ccc2ncc(S(=O)(=O)c3ccccc3)c(N3CCC4(CC3)OCCO4)c2c1`, which inhibition is on record?
A: The inhibition was -1.36%.

Q: Which inhibition does the source give for `COc1ccc(S(=O)(=O)c2cnc3ccc(OC)cc3c2N2CCC3(CC2)OCCO3)cc1` here?
A: Its inhibition is 9.48%.

Q: Which inhibition does the source give for `Cc1ccc(N2C(=O)[C@@H]3[C@H](C2=O)C2c4ccccc4C=NN2[C@@H]3C(=O)c2ccc(Cl)cc2)cc1` (stereo partly drawn) here?
A: Its inhibition is 8.72%.

Q: With `Cc1ccc(-n2cc(-c3ccc([N+](=O)[O-])cc3)[nH]c2=S)c(C)c1` as the compound, how does the inhibition read?
A: The inhibition was 3.47%.

Q: With `Cc1ccc(C(=O)CSc2ccccn2)cc1` as the compound, how does the inhibition read?
A: The inhibition was -3.3%.

Q: With `O=C(O)c1ccnc(SCC(=O)c2ccccc2)c1` as the compound, how does the inhibition read?
A: The inhibition was -4.56%.

Q: Which inhibition does the source give for `CCC(CC)C(=O)Nc1cc([N+](=O)[O-])ccc1Cl` here?
A: The inhibition was 5.59%.

Q: Which inhibition does the source give for `O=C(CCCC(=O)OCC(Cl)=C(Cl)Cl)Nc1ccccc1F` here?
A: Its inhibition is -0.28%.

Q: For `O=Cc1[nH]c2ccccc2c1N(C(=O)CCl)c1ccc([N+](=O)[O-])cc1`, which inhibition is on record?
A: The inhibition was -1.28%.

Q: Which inhibition does the source give for `COC(=O)c1cn(C(=O)c2ccc(Cl)cc2)c2ccccc12` here?
A: Its inhibition is -3.26%.

Q: For `CC(=O)n1cc(-c2ccncc2)c2ccccc21`, which inhibition is on record?
A: The inhibition was 8.31%.

Q: Which inhibition does the source give for `COc1ccccc1N(C(=O)CCl)c1cn(C(C)=O)c2ccccc12` here?
A: Its inhibition is 42.8%.

Q: For `CC(=O)n1cc(Nc2ccc([N+](=O)[O-])cc2)c2ccccc21`, which inhibition is on record?
A: The inhibition was 3.13%.

Q: For `CC(=O)N(c1ccc(Cl)cc1)c1cn(C(C)=O)c2ccccc12`, which inhibition is on record?
A: The inhibition was 11.9%.

Q: Which inhibition does the source give for `CCOC(=O)c1ccccc1Nc1cn(C(C)=O)c2ccccc12` here?
A: Its inhibition is 3.14%.

Q: Which inhibition does the source give for `CC(=O)n1cc(Nc2ccccc2C(=O)O)c2ccccc21` here?
A: The inhibition was -4.19%.

Q: Which inhibition does the source give for `CC(NC(=O)COC(=O)C1CSC2(C)CCC(=O)N12)C12CC3CC(CC(C3)C1)C2` (stereo not drawn) here?
A: Its inhibition is -1.31%.

Q: Which inhibition does the source give for `O=C(CN1CCN(Cc2ccccc2)CC1)N/N=C/c1ccccc1F` here?
A: The inhibition was -1.58%.

Q: For `Cn1cc(CNCc2cn(C)nc2-c2ccc(C3CCCCC3)cc2)cn1`, which inhibition is on record?
A: The inhibition was 8.48%.

Q: For `COc1ccc(C(=O)c2ccc(Cl)cc2)cc1`, which inhibition is on record?
A: The inhibition was 6.37%.

Q: For `CCOC(=O)C1CCN(S(=O)(=O)c2ccc(-n3cnnn3)c(C)c2)CC1`, which inhibition is on record?
A: The inhibition was -3.24%.

Q: Which inhibition does the source give for `O=C(COC(=O)c1ccc(Cl)nc1)NCc1ccco1` here?
A: The inhibition was -2.82%.

Q: For `Clc1cccc(Cl)c1Cn1nnc(N2CCCC2)n1`, which inhibition is on record?
A: Its inhibition is -4.55%.

Q: With `O=C(CCCn1c(SCC(=O)c2ccc(Cl)cc2)nc2ccccc2c1=O)NCc1ccco1` as the compound, how does the inhibition read?
A: Its inhibition is -0.03%.

Q: With `Cc1cc(C)c2cc(C)c(SCC(=O)NCc3ccco3)nc2c1` as the compound, how does the inhibition read?
A: Its inhibition is -6.87%.

Q: Which inhibition does the source give for `CCc1ccccc1NC(=S)N1CCNC(=O)C1CC(=O)OC` (stereo not drawn) here?
A: Its inhibition is 3.01%.

Q: Which inhibition does the source give for `Cc1ccc(NC2=C(Cl)C(=O)OC2OC(C)C)cc1` (stereo not drawn) here?
A: The inhibition was -6.44%.

Q: For `CCN(CC)S(=O)(=O)c1ccc(N2CCOCC2)c(NC(=O)c2ccc(NC(C)=O)cc2)c1`, which inhibition is on record?
A: The inhibition was -0.34%.

Q: Which inhibition does the source give for `CCCCN1/C(=C/c2ccc3ccccc3[n+]2CC)Sc2ccccc21` here?
A: Its inhibition is -5.31%.

Q: Which inhibition does the source give for `CC(=S)/C=C1\Sc2ccccc2N1C` here?
A: The inhibition was -6.98%.

Q: For `NC(=O)C1=NOC(CNc2ncc(C(F)(F)F)cc2Cl)C1` (stereo not drawn), which inhibition is on record?
A: The inhibition was -9.36%.

Q: Which inhibition does the source give for `CCN(CC)S(=O)(=O)c1ccc(C(=O)N2CCc3ccccc32)cc1` here?
A: The inhibition was -0.89%.

Q: For `O=C(/C=C/c1ccccc1)NCc1cccnc1`, which inhibition is on record?
A: Its inhibition is -0.63%.

Q: Which inhibition does the source give for `O=C(Nc1ccccc1N1CCN(C(=O)c2ccccc2)CC1)c1cc(Br)ccc1Cl` here?
A: Its inhibition is 8.71%.

Q: For `COc1c(C)cc(Br)cc1C(=O)Nc1ccccc1N1CCN(C(=O)c2ccccc2)CC1`, which inhibition is on record?
A: The inhibition was 19.8%.

Q: Which inhibition does the source give for `Cc1cc(C)n2[nH]c(=O)c(N=Nc3cccc(C(F)(F)F)c3)c2n1` here?
A: The inhibition was 46.9%.

Q: Which inhibition does the source give for `Cc1[nH]n(C2=NCCS2)c(=O)c1N=Nc1ccccc1` here?
A: Its inhibition is 2.69%.
